Laboratory results reported in the supplement of paper PMC10981050.
“And” between values parts separate entries of the source, which are not always exact repeats. Identical values can stand only once. Counter-ions that a name gives are not always drawn.

What was measured:
Assay in all cases: cell viability relative to vehicle control; higher = less cytotoxic
Conditions in all cases: 10 µM
[1] = tested on: K562
In short: (§1)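 Mutant clones made by CRISPR editing and their isogenic wild-type counterparts, from four leukaemia lines, were exposed to a single 10 µM dose of each library compound for 48 h. The supernatant was then removed and CellTiter-Glo luminescence was read. Viability was reported as percent of the on-plate vehicle control.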

[2] = tested on: MARIMO
In short: as §1

[3] = tested on: MOLM14
In short: as §1

[4] = tested on: OCI-AML2
In short: as §1

| SMILES | cell viability ([1]; SRSF2 genotype: SRSF2 P95H/wt) | cell viability ([1]; SRSF2 genotype: SRSF2 wt/wt) | cell viability ([2]; SRSF2 genotype: SRSF2 P95H/wt) | cell viability ([2]; SRSF2 genotype: SRSF2 wt/wt) | cell viability ([3]; SRSF2 genotype: SRSF2 P95H/wt) | cell viability ([3]; SRSF2 genotype: SRSF2 wt/wt) | cell viability ([4]; SRSF2 genotype: P95H/wt) | cell viability ([4]; SRSF2 genotype: wt/wt) |
| --- | --- | --- | --- | --- | --- | --- | --- | --- |
| CO[C@@]1(NC(=O)CSC[C@@H](N)C(=O)O)C(=O)N2C(C(=O)O)=C(CSc3nnnn3C)CS[C@@H]21 [Cefminox Sodium] | 103% | 99% | 105% | 109% | 96% | 106% | 99.4% | 98% |
| Cc1cc(-c2nc(-c3ccc(OC(F)(F)F)cc3)no2)nn1Cc1ccnc(N2CCN(C3CC3)CC2)c1 | 61.8% and 46.9% | 54.1% | 63% | 53.7% | 63.5% | 51.8% | 52.2% | 46.9% |
| O=c1cc(-c2ccc(O)cc2)oc2c([C@@H]3OC[C@H](O)[C@H](O)[C@H]3O)c(O)c([C@@H]3O[C@H](CO)[C@@H](O)[C@H](O)[C@H]3O)c(O)c12 [Schaftoside] | 113% and 106% | 113% | 108% | 107% | 112% | 105% | 106% | 105% |
| CN(Cc1cc(Br)cc(Br)c1N)C1CCCCC1 [Bromhexine HCl] | 96.8% and 96.7% | 92.8% | 86.6% | 99.2% | 96.7% | 99.4% | 92.2% | 98.7% |
| COc1cc(C(C)=O)ccc1OCCCN1CCC(c2noc3cc(F)ccc23)CC1 [Iloperidone (Fanapt)] | 81.7% and 86.8% | 86.3% | 68.2% | 90.2% | 85.9% | 88.5% | 71.4% | 83.4% |
| O=C(O)CCn1c(O)c(C2=c3cc(Cl)ccc3=NC2=O)sc1=S | 87.5% and 92.5% | 88.2% | 84.1% | 88.7% | 71.7% | 83.2% | 107% | 116% |
| N/N=c1\[nH][nH]/c(=N\N)c2ccccc12 [Dihydralazine sulphate] | 93.9% and 93.2% | 95.5% | 95.3% | 94.3% | 106% | 103% | 93% | 95.4% |
| OCc1ccccc1O[C@@H]1O[C@H](CO)[C@@H](O)[C@H](O)[C@H]1O [Salicin (Salicoside, Salicine)] | 101% and 103% | 110% | 103% | 106% | 99.7% | 104% | 105% | 112% |
| O=C(Nc1ccc(O)c(C(=O)O)c1)c1cccc(NC(=O)c2ccco2)c1 | 103% and 105% | 99.4% | 97.2% | 100% | 104% | 102% | 105% | 105% |
| Nc1nc(-c2nn(Cc3ccccc3F)c3ncccc23)ncc1C1CC1 | 110% and 114% | 95.3% | 103% | 101% | 104% | 104% | 83.9% | 86.4% |
| Cc1nccn1CCC(C(N)=O)(c1ccccc1)c1ccccc1 [Imidafenacin] | 94.5% and 91.6% | 105% | 87.6% | 91.8% | 99.2% | 101% | 90.8% | 102% |
| COc1cc(O)c(C(=O)Nc2nc(C(=O)NCCN(C(C)C)C(C)C)cs2)cc1OC [Acotiamide hydrochloride] | 93.4% and 91.4% | 103% | 98% | 98.8% | 97% | 98.8% | 97.1% | 98.7% |
| C=CC(=O)Nc1ccc2ncnc(Nc3cccc(Br)c3)c2c1 | 66% and 72.7% | 71.1% | 70% | 86.8% | 61.6% | 81.3% | 50% | 50.9% |
| Cn1nc(C(C)(C)C)cc1C(=O)N[C@@H](Cc1cccc(Cl)c1)C(=O)NCC#N [Cathepsin Inhibitor 1] | 93.5% and 89.9% | 83.2% | 93.1% | 100% | 92.4% | 98.4% | 97.8% | 95.9% |
| Oc1ccc(Cc2nc3c(Cc4ccccc4)nc(-c4ccc(O)cc4)cn3c2O)cc1 [Coelenterazine] | 96.7% and 92.9% | 101% | 94.9% | 93.5% | 86.2% | 97% | 98.8% | 98% |
| O=C1CN(/N=C/C=C/c2ccc([N+](=O)[O-])o2)C(=O)N1 [Furagin] | 105% and 103% | 104% | 93.7% | 107% | 105% | 108% | 101% | 108% |
| C[C@@H](O[C@H]1OCCN(Cc2n[nH]c(=O)[nH]2)[C@H]1c1ccc(F)cc1)c1cc(C(F)(F)F)cc(C(F)(F)F)c1 [Aprepitant (MK-0869)] | 52.7% and 46% | 56.8% | 73% | 56.1% | 56.2% | 64.3% | 45.8% | 56.8% |
| CCCCCC1C(=O)CCC1CC(=O)OCCC (stereo not drawn) [Prohydrojasmon] | 100% and 102% | 109% | 98.6% | 98.6% | 95.8% | 106% | 110% | 118% |
| CC(C)C(C(=O)O)N1C(=O)C(=Cc2ccc(Br)cc2)SC1=S (stereo not drawn) | 105% | 102% | 98.4% | 105% | 100% | 100% | 102% | 109% |
| CCCSc1nc(N[C@@H]2C[C@H]2c2ccc(F)c(F)c2)c2nnn([C@@H]3C[C@H](OCCO)[C@@H](O)[C@H]3O)c2n1 [Ticagrelor] | 77.4% and 77.6% | 70.3% | 86.9% | 86.5% | 74.5% | 85.9% | 71.5% | 70% |
| O=C(O)CCc1ccc(NCc2cccc(Oc3ccccc3)c2)cc1 | 94.2% and 89.7% | 111% | 82.4% | 93.1% | 94.2% | 95.7% | 91% | 92.7% |

| SMILES | cell viability ([1]; SRSF2 genotype: SRSF2 P95H/wt) | cell viability ([1]; SRSF2 genotype: SRSF2 wt/wt) | cell viability ([2]; SRSF2 genotype: SRSF2 P95H/wt) | cell viability ([2]; SRSF2 genotype: SRSF2 wt/wt) | cell viability ([3]; SRSF2 genotype: SRSF2 P95H/wt) | cell viability ([3]; SRSF2 genotype: SRSF2 wt/wt) | cell viability ([4]; SRSF2 genotype: P95H/wt) | cell viability ([4]; SRSF2 genotype: wt/wt) |
| --- | --- | --- | --- | --- | --- | --- | --- | --- |
| CC(C)=CC[C@@H](O)C1=CC(=O)c2c(O)ccc(O)c2C1=O [Shikonin] | 1.68% and 0.52% | 0.87% | 0.3% | 0.35% | 0.44% | 0.28% | 0.19% | 0.25% |
| C=CC[N+]1([C@H]2C[C@H]3[C@@H]4CC[C@H]5C[C@H](O)[C@@H](N6CCOCC6)C[C@]5(C)[C@H]4CC[C@]3(C)[C@H]2OC(C)=O)CCCC1 [Rocuronium bromide] | 98.3% and 90.4% | 91.2% | 90.3% | 95.3% | 103% | 96.7% | 88.1% | 99.3% |
| CCCNC[C@]1(O)[C@H](C)O[C@@H](O[C@H]2[C@H](C)[C@@H](O[C@@H]3O[C@H](C)C[C@H](N(C)C)[C@H]3O)[C@](C)(O)C[C@@H](C)CN[C@H](C)[C@@H](O)[C@](C)(O)[C@@H](CC)OC(=O)[C@@H]2C)C[C@@]1(C)OC [Tulathromycin A] | 101% and 105% | 104% | 101% | 107% | 100% | 106% | 99.9% | 99% |
| O=C(O)CSCC(=O)NC1CCSC1=O (stereo not drawn) [Erdosteine] | 101% and 96.3% | 97.8% | 101% | 102% | 97.8% | 98% | 89.9% | 96.9% |
| O=C[C@H](O)[C@H]1OC(=O)[C@@H](O)[C@H]1O [D-Glucurone] | 90.4% and 88.2% | 86.3% | 84.2% | 95.1% | 88.8% | 88.3% | 88.8% | 94.2% |
| C[C@@H](CN1CC(=O)NC(=O)C1)N1CC(=O)NC(=O)C1 [Dexrazoxane Hydrochloride] | 99.3% and 102% | 97.5% | 92.4% | 96.4% | 70.5% | 78% | 75.2% | 76.2% |
| Oc1c(Cl)cc(Cl)c2cccnc12 [Chloroxine] | 62.1% and 63.6% | 66.6% | 21.6% | 14.7% | 55.5% | 63.2% | 1.78% | 3.9% |
| Cc1ccc(S(=O)(=O)n2c(N)nc3ccccc32)cc1 | 95.4% and 101% | 97.9% | 102% | 104% | 102% | 104% | 98.3% | 97.2% |
| COC(=O)C1=C(C)NC(C)=C(C(=O)OCC(C)C)C1c1ccccc1[N+](=O)[O-] (stereo not drawn) [Nisoldipine] | 80.1% and 83.8% | 80.3% | 56.3% | 58.6% | 41.7% | 34.7% | 41.2% | 55.3% |
| N=C(N)NC(=N)NCCc1ccccc1 [Phenformin hydrochloride] | 84.6% and 93.3% | 91.7% | 93.2% | 98.2% | 101% | 94.9% | 86% | 89.3% |
| CO/N=C(\C(=O)N[C@@H]1C(=O)N2C(C(=O)O)=C(CSc3nc(C)c(CC(=O)O)s3)CS[C@H]12)c1csc(N)n1 [Cefodizime Sodium] | 96% and 90.5% | 103% | 100% | 112% | 97.1% | 104% | 99.6% | 107% |
| Cc1cccc(Nc2ccccc2C(=O)O)c1C [Mefenamic Acid] | 98.6% and 99.4% | 96.4% | 103% | 92.8% | 94.5% | 98.5% | 106% | 101% |
| c1cn2cc(-c3ccc4cn[nH]c4c3)nc(Nc3ccc(N4CCOCC4)cc3)c2n1 [Entospletinib (GS-9973)] | 89.8% and 84.7% | 95.7% | 89.5% | 89.9% | 79% | 95.6% | 92.5% | 85.6% |
| C=C(C)[C@@H]1CC[C@]2(C)CC[C@]3(C)[C@H](CC[C@@H]4[C@@]5(C)CC[C@H](O)C(C)(C)[C@@H]5CC[C@]43C)[C@@H]12 [Lupeol] | 106% | 113% | 109% | 108% | 105% | 109% | 108% | 108% |
| C/C=C/c1ccc(OC)cc1 [Trans-Anethole] | 107% and 99.3% | 97.3% | 103% | 102% | 103% | 103% | 92% | 116% |
| C[C@H]1c2cccc(O)c2C(O)=C2C(=O)[C@]3(O)C(O)=C(C(N)=O)C(=O)[C@@H](N(C)C)[C@@H]3[C@@H](O)[C@@H]21 [Doxycycline] | 82.7% and 74.8% | 79.9% | 91.8% | 91.3% | 102% | 99.5% | 88.2% | 96.2% |
| CC(=O)Oc1cc(C(F)(F)F)ccc1C(=O)O [Triflusal] | 101% and 90.6% | 99.7% | 98.9% | 101% | 97.7% | 101% | 92.2% | 102% |
| COc1cc2c(cc1O)CC[C@@H]1[C@@H]2CC[C@]2(C)[C@@H](O)CC[C@@H]12 [2-Methoxyestradiol] | 14% and 27.1% | 29.9% | 10.4% | 10.9% | 7.93% | 2.27% | 6.68% | 13.6% |
| Cc1coc2c1C(=O)C(=O)c1c-2ccc2c(C)cccc12 [Tanshinone I] | 66.7% and 48.1% | 41.4% | 70.6% | 63.4% | 76.1% | 48.3% | 57.5% | 60% |
| Cc1ccc(O)c([C@H](CCN(C(C)C)C(C)C)c2ccccc2)c1 [Tolterodine tartrate (Detrol LA)] | 80.3% and 94% | 87.2% | 75.7% | 81.6% | 70% | 83.4% | 88.6% | 84% |
